# The supplement of paper PMC4466140
# What was measured:
# Assay in all cases: SPOT peptide array binding signal intensity (averaged, normalized) (arbitrary units (background-subtracted, floor 0; scale differs between SH3 domains)); higher = stronger binding of the SH3 domain to the peptide
# SpBzz1-D2 = target: SpBzz1-D2
# Outline: (§1)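 Detection of bound protein relied on anti-GST antibody, an HRP anti-mouse secondary and luminol, with imaging and quantification in Genespotter. The bound protein was GST-fused SH3 domains from four yeast species, incubated at 10 μg/ml overnight at 4°C in TBS-based blocking buffer on cellulose membranes carrying synthetic 15-mer peptides with cysteines replaced by serines. Binding signal is normalized, background-subtracted spot intensity averaged over replicates, in arbitrary units that differ between domains.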
# SpCyk3 = target: SpCyk3
# Outline: as §1
# SpHof1 = target: SpHof1
# Outline: as §1
# SpHof1-2 = target: SpHof1-2
# Outline: as §1
# SpHof1-3 = target: SpHof1-3
# Outline: as §1
# SpHse1 = target: SpHse1
# Outline: as §1
# SpLsb1 = target: SpLsb1
# Outline: as §1
# SpLsb4 = target: SpLsb4
# Outline: as §1
# SpMyo1 = target: SpMyo1
# Outline: as §1
# SpNbp2 = target: SpNbp2
# Outline: as §1
# SpPex13 = target: SpPex13
# Outline: as §1
# SpRvs167 = target: SpRvs167
# Outline: as §1
# SpSla1-D1-D2 = target: SpSla1-D1-D2
# Outline: as §1
# SpSla1-D3 = target: SpSla1-D3
# Outline: as §1
# AgAbp1 = target: AgAbp1
# Outline: as §1
# AgBbc1 = target: AgBbc1
# Outline: as §1
# AgBem1-D1 = target: AgBem1-D1
# Outline: as §1
# AgBzz1-D1 = target: AgBzz1-D1
# Outline: as §1
# AgBzz1-D2 = target: AgBzz1-D2
# Outline: as §1
# AgCyk3 = target: AgCyk3
# Outline: as §1
# AgFus1 = target: AgFus1
# Outline: as §1
# AgHof1 = target: AgHof1
# Outline: as §1
# AgHse1 = target: AgHse1
# Outline: as §1
# AgLsb1 = target: AgLsb1
# Outline: as §1
# AgLsb4 = target: AgLsb4
# Outline: as §1
# AgMyo5 = target: AgMyo5
# Outline: as §1
# AgNbp2 = target: AgNbp2
# Outline: as §1
# AgRvs167 = target: AgRvs167
# Outline: as §1
# AgSho1 = target: AgSho1
# Outline: as §1
# AgSla1-D1-D2 = target: AgSla1-D1-D2
# Outline: as §1
# AgSla1-D3 = target: AgSla1-D3
# Outline: as §1
# CaAbp1-D1 = target: CaAbp1-D1
# Outline: as §1
# CaAbp1-D2 = target: CaAbp1-D2
# Outline: as §1
# CaBbc1 = target: CaBbc1
# Outline: as §1
# CaBem1-D1 = target: CaBem1-D1
# Outline: as §1
# CaBzz1-D1 = target: CaBzz1-D1
# Outline: as §1
# CaBzz1-D2 = target: CaBzz1-D2
# Outline: as §1
# CaCyk3 = target: CaCyk3
# Outline: as §1
# CaFus1 = target: CaFus1
# Outline: as §1
# CaHof1 = target: CaHof1
# Outline: as §1
# CaHse1 = target: CaHse1
# Outline: as §1
# CaLsb1 = target: CaLsb1
# Outline: as §1
# CaLsb4 = target: CaLsb4
# Outline: as §1
# CaMyo5 = target: CaMyo5
# Outline: as §1
# CaNbp2 = target: CaNbp2
# Outline: as §1
# CaRvs167 = target: CaRvs167
# Outline: as §1
# CaRvs167-3 = target: CaRvs167-3
# Outline: as §1
# CaSho1 = target: CaSho1
# Outline: as §1
# CaSla1-D1-D2 = target: CaSla1-D1-D2
# Outline: as §1
# CaSla1-D3 = target: CaSla1-D3
# Outline: as §1
# ScAbp1 = target: ScAbp1
# Outline: as §1
# ScBbc1 = target: ScBbc1
# Outline: as §1
# ScBem1-D1 = target: ScBem1-D1
# Outline: as §1
# ScBzz1-D1 = target: ScBzz1-D1
# Outline: as §1
# ScBzz1-D2 = target: ScBzz1-D2
# Outline: as §1
# ScCyk3 = target: ScCyk3
# Outline: as §1
# ScFus1 = target: ScFus1
# Outline: as §1
# ScHof1 = target: ScHof1
# Outline: as §1
# ScHse1 = target: ScHse1
# Outline: as §1
# ScLsb1 = target: ScLsb1
# Outline: as §1
# ScLsb2 = target: ScLsb2
# Outline: as §1
# ScLsb3 = target: ScLsb3
# Outline: as §1
# ScLsb4 = target: ScLsb4
# Outline: as §1
# ScMyo3 = target: ScMyo3
# Outline: as §1
# ScMyo5 = target: ScMyo5
# Outline: as §1
# ScNbp2 = target: ScNbp2
# Outline: as §1
# ScPex13 = target: ScPex13
# Outline: as §1
# ScRvs167 = target: ScRvs167
# Outline: as §1
# ScSho1 = target: ScSho1
# Outline: as §1
# ScSla1-D1-D2 = target: ScSla1-D1-D2
# Outline: as §1
# ScSla1-D3 = target: ScSla1-D3
# Outline: as §1
# SpAbp1-D1 = target: SpAbp1-D1
# Outline: as §1
# SpBbc1 = target: SpBbc1
# Outline: as §1
# SpBzz1-D1 = target: SpBzz1-D1
# Outline: as §1
binder,measurement,setting,value
DFTLPPPPPPPGLDE,SPOT peptide array binding signal intensity,SpBzz1-D2,2.5
same,SPOT peptide array binding signal intensity,SpCyk3,≤ 0
same,SPOT peptide array binding signal intensity,SpHof1,2
same,SPOT peptide array binding signal intensity,SpHof1-2,2.5
same,SPOT peptide array binding signal intensity,SpHof1-3,1.5
same,SPOT peptide array binding signal intensity,SpHse1,≤ 0
same,SPOT peptide array binding signal intensity,SpLsb1,≤ 0
same,SPOT peptide array binding signal intensity,SpLsb4,≤ 0
same,SPOT peptide array binding signal intensity,SpMyo1,1210
same,SPOT peptide array binding signal intensity,SpNbp2,9
same,SPOT peptide array binding signal intensity,SpPex13,≤ 0
same,SPOT peptide array binding signal intensity,SpRvs167,≤ 0
same,SPOT peptide array binding signal intensity,SpSla1-D1-D2,≤ 0
same,SPOT peptide array binding signal intensity,SpSla1-D3,≤ 0
ITHRLRISIPGITGR,SPOT peptide array binding signal intensity,AgAbp1,4.5
same,SPOT peptide array binding signal intensity,AgBbc1,199
same,SPOT peptide array binding signal intensity,AgBem1-D1,314
same,SPOT peptide array binding signal intensity,AgBzz1-D1,121
same,SPOT peptide array binding signal intensity,AgBzz1-D2,236
same,SPOT peptide array binding signal intensity,AgCyk3,10
same,SPOT peptide array binding signal intensity,AgFus1,1770
same,SPOT peptide array binding signal intensity,AgHof1,112
same,SPOT peptide array binding signal intensity,AgHse1,580
same,SPOT peptide array binding signal intensity,AgLsb1,54.5
same,SPOT peptide array binding signal intensity,AgLsb4,687
same,SPOT peptide array binding signal intensity,AgMyo5,≤ 0
same,SPOT peptide array binding signal intensity,AgNbp2,101
same,SPOT peptide array binding signal intensity,AgRvs167,16.7
same,SPOT peptide array binding signal intensity,AgSho1,329
same,SPOT peptide array binding signal intensity,AgSla1-D1-D2,116
same,SPOT peptide array binding signal intensity,AgSla1-D3,6
same,SPOT peptide array binding signal intensity,CaAbp1-D1,111
same,SPOT peptide array binding signal intensity,CaAbp1-D2,39
same,SPOT peptide array binding signal intensity,CaBbc1,306
same,SPOT peptide array binding signal intensity,CaBem1-D1,84
same,SPOT peptide array binding signal intensity,CaBzz1-D1,362
same,SPOT peptide array binding signal intensity,CaBzz1-D2,226
same,SPOT peptide array binding signal intensity,CaCyk3,37.5
same,SPOT peptide array binding signal intensity,CaFus1,2510
same,SPOT peptide array binding signal intensity,CaHof1,1.75
same,SPOT peptide array binding signal intensity,CaHse1,62.5
same,SPOT peptide array binding signal intensity,CaLsb1,5
same,SPOT peptide array binding signal intensity,CaLsb4,141
same,SPOT peptide array binding signal intensity,CaMyo5,20.8
same,SPOT peptide array binding signal intensity,CaNbp2,454
same,SPOT peptide array binding signal intensity,CaRvs167,636
same,SPOT peptide array binding signal intensity,CaRvs167-3,2400
same,SPOT peptide array binding signal intensity,CaSho1,855
same,SPOT peptide array binding signal intensity,CaSla1-D1-D2,28
same,SPOT peptide array binding signal intensity,CaSla1-D3,454
same,SPOT peptide array binding signal intensity,ScAbp1,23
same,SPOT peptide array binding signal intensity,ScBbc1,16.8
same,SPOT peptide array binding signal intensity,ScBem1-D1,44.5
same,SPOT peptide array binding signal intensity,ScBzz1-D1,100
same,SPOT peptide array binding signal intensity,ScBzz1-D2,442
same,SPOT peptide array binding signal intensity,ScCyk3,72
same,SPOT peptide array binding signal intensity,ScFus1,2080
same,SPOT peptide array binding signal intensity,ScHof1,2
same,SPOT peptide array binding signal intensity,ScHse1,2140
same,SPOT peptide array binding signal intensity,ScLsb1,33.5
same,SPOT peptide array binding signal intensity,ScLsb2,22
same,SPOT peptide array binding signal intensity,ScLsb3,282
same,SPOT peptide array binding signal intensity,ScLsb4,20
same,SPOT peptide array binding signal intensity,ScMyo3,≤ 0
same,SPOT peptide array binding signal intensity,ScMyo5,1.5
same,SPOT peptide array binding signal intensity,ScNbp2,397
same,SPOT peptide array binding signal intensity,ScPex13,50.2
same,SPOT peptide array binding signal intensity,ScRvs167,163
same,SPOT peptide array binding signal intensity,ScSho1,2380
same,SPOT peptide array binding signal intensity,ScSla1-D1-D2,267
same,SPOT peptide array binding signal intensity,ScSla1-D3,69
same,SPOT peptide array binding signal intensity,SpAbp1-D1,91.5
same,SPOT peptide array binding signal intensity,SpBbc1,57.2
same,SPOT peptide array binding signal intensity,SpBzz1-D1,486
same,SPOT peptide array binding signal intensity,SpBzz1-D2,1
same,SPOT peptide array binding signal intensity,SpCyk3,30
same,SPOT peptide array binding signal intensity,SpHof1,272
same,SPOT peptide array binding signal intensity,SpHof1-2,31
same,SPOT peptide array binding signal intensity,SpHof1-3,461
same,SPOT peptide array binding signal intensity,SpHse1,625
same,SPOT peptide array binding signal intensity,SpLsb1,10.8
same,SPOT peptide array binding signal intensity,SpLsb4,108
same,SPOT peptide array binding signal intensity,SpMyo1,3
same,SPOT peptide array binding signal intensity,SpNbp2,802
same,SPOT peptide array binding signal intensity,SpPex13,124
same,SPOT peptide array binding signal intensity,SpRvs167,115
same,SPOT peptide array binding signal intensity,SpSla1-D1-D2,1
same,SPOT peptide array binding signal intensity,SpSla1-D3,6.5
